Experimental findings from PubChem BioAssay are described below.

Several values for one entry are separate records, joined by “and”; a condition that tells them apart may be missing. Equal entries are not always repeated. Activity calls are given as the source filed them.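 How the source made its calls, unless noted: active means compounds whose cell count with miR-34 switched on is under 0.7 times the count with it off; inactive means the rest.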 Residues, ends and D or L forms follow the SMILES beside them.

Experiment [1] is described as follows: P. berghei load reduction in hepatocytes – cell-based, HepG2, luciferase luminescence, HepG2 viability, primary screen (AID 624349; in the data active means parasite load remaining mostly below about 12%, no sharp cut-off; inactive means mostly above about 10%;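 further: 100% = mean of DMSO negative control wells on the same plate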). The conditions noted are these: P. berghei liver stage in HepG2, luciferase luminescence, concentration not given here; parasite load remaining: stronger effect = lower value; viability: measured here: HepG2 viability without parasites.
The nature of experiment [2]: EMT-state selective cytotoxicity in co-culture – imaging, PC-3E GFP, TEM4-18 mCherry, primary screen (AID 1345086;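 active means compounds killing one labelled cell type while sparing the other, by normalised counts and ratio limits, not self-fluorescent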;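 on all read-outs here: cells exposed to compound for 72 h before imaging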;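 on red/green cell ratio (normalised): normalised mesenchymal count divided by normalised epithelial count so high means epithelial killing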). The following applies: PC-3E GFP / TEM4-18 mCherry co-culture, imaging cell counts, at 1 µM; for red/green cell ratio (normalised): actives lie on both sides, counts scaled to control wells, 1 = unselective.
The nature of experiment [3]: viability loss with induced miR-34 in A549 – imaging, A549 dox-inducible miR-34, nuclei and caspase counts, primary screen (AID 1347080). The conditions noted are these: A549 miR-34 inducible, Hoechst nuclei count, 48 h.
A short description of experiment [4]: MELAS cybrid and Rieske KO viability enhancers – cell-based, MELAS cybrids, Rieske KO mouse fibroblasts, CellTiter-Glo, primary screen (AID 1508586;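 active means mean z-score across replicates of 1.96 or higher in either the MELAS or the Rieske mutant cell line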;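 further: z relative to plate mean and SD of compound and empty wells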). The conditions noted are these: low glucose. Background: ATP-based viability assays read luminescence as a measure of living cells.
In experiment [5] the target is NAD(+) hydrolase SARM1 (Homo sapiens) (UniProt Q6SZW1). Description: blocking NAD cleavage by SARM1 SAM-TIR – cell lysate, NAD-Glo luminescence (AID 1508614;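 active means compound whose remaining NAD level is above about 45 nM, limit read from the data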). The following applies: SAM-TIR HEK293T lysate NADase, at 1 µM, stronger effect = higher value.
The nature of experiment [6]: compounds altering viability of human ES cells (AID 493140; call rule not given here;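 further: cells exposed to compounds for four days before counting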). The conditions noted are these: human embryonic stem cell survival screen; stronger effect = higher value.
[7] abbreviates: measured here: epithelial PC-3E GFP cell survival.
Where [8] appears, read: measured here: mesenchymal TEM4-18 mCherry cell survival.
Setting [9] is: stronger effect = lower value, cell number ratio, induced over uninduced.
Where [10] appears, read: measured here: relative caspase fold change +Dox/-Dox.
[11] abbreviates: measured here: total cells with miR-34 induction, stronger effect = lower value.
The mark [12] stands for this setting: measured here: total cells without miR-34 induction.
[13] abbreviates: MELAS cybrid survival, CellTiter-Glo 48 h, stronger effect = higher value.
The mark [14] stands for this setting: Rieske KO mouse fibroblast survival, CellTiter-Glo 72 h.

Sequence of NAD(+) hydrolase SARM1 (Homo sapiens) (Q6SZW1 whole entry, looked up): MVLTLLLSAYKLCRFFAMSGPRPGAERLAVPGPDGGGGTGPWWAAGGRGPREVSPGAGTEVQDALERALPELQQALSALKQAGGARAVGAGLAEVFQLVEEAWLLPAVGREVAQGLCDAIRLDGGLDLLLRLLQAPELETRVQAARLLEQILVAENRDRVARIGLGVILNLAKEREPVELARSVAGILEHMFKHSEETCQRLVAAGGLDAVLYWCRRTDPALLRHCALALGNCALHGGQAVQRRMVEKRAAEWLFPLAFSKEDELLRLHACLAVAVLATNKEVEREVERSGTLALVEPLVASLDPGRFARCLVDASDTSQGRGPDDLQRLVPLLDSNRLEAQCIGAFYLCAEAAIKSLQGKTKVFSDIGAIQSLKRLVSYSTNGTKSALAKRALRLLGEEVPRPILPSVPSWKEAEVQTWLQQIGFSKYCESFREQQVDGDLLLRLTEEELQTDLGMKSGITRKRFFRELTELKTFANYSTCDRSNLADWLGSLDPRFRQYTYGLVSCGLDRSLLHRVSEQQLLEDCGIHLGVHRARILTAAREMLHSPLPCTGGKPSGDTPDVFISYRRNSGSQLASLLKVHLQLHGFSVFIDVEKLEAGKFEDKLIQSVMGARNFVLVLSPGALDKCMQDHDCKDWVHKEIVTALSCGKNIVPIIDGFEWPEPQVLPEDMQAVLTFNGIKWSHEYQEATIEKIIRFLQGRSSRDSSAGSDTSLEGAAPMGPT

By viability is commonly meant a read-out of living cells in per cent, often relative to untreated cells. In the case of `O=C(Nc1ccccc1)c1ccccc1O`, the parasite load remaining in experiment [1] was 67.6% (inactive). Moreover, the viability in experiment [1] turned out to be 101%. Further, in experiment [2], the red/green cell ratio (normalised) was 1 (inactive). Also, the normalised cell number in experiment [2] (setting [7]) and in experiment [2] (setting [8]) was 1.39 throughout. Besides, the fold change is 0.912 (inactive) and 0.877 (inactive) in experiment [3] (setting [9]); 0.72 and 3.66 in experiment [3] (setting [10]). For the same molecule, the cell count in experiment [3] (setting [11]) is 7720 and 10000; in experiment [3] (setting [12]), 8460 and 11400. In addition, the results for the z-score in experiment [4] (setting [13]) and in experiment [4] (setting [14]) were -0.183 (inactive) and -0.206, respectively. Besides, in experiment [5], the remaining NAD is 10 nM (inactive).
With `Cc1nccnc1N1CCCCC1`, the red/green cell ratio (normalised) in experiment [2] is 1.12 (inactive). For the same molecule, the normalised cell number was found to be 0.93 in experiment [2] (setting [7]) and 1.04 in experiment [2] (setting [8]). Besides, the fold change in experiment [3] (setting [9]) is 0.964 (inactive); in experiment [3] (setting [10]), 0.767. Besides, the cell count in experiment [3] (setting [11]) amounted to 9440; in experiment [3] (setting [12]) it was 9790. Further, the remaining NAD in experiment [5] is 10 nM (inactive).
Turning to `CC(C)[C@H](NC(=O)[C@H](CC(=O)O)NC(=O)[C@H](CCCCN)NC(=O)[C@@H](N)CCCN=C(N)N)C(=O)N[C@@H](Cc1ccc(O)cc1)C(=O)O` (H-RKDVY-OH), the red/green cell ratio (normalised) in experiment [2] is 0.91 (inactive). In addition, the results for the normalised cell number in experiment [2] (setting [7]) and in experiment [2] (setting [8]) were 1.09 and 0.99, respectively. Moreover, the values for the fold change in experiment [3] (setting [9]) and in experiment [3] (setting [10]) were 0.895 (inactive) and 0.732, respectively. The cell count is 8230 in experiment [3] (setting [11]) and 9190 in experiment [3] (setting [12]). Also, in experiment [5], the remaining NAD was 10 nM (inactive).
Regarding `CC1(C)OC(=O)C(OCC2CC2)=C1c1ccc(S(C)(=O)=O)cc1`, the red/green cell ratio (normalised) in experiment [2] is 1.08 (inactive). Besides, the results for the normalised cell number in experiment [2] (setting [7]) and in experiment [2] (setting [8]) were 1.02 and 1.1, respectively. The figures for the fold change in experiment [3] (setting [9]) and in experiment [3] (setting [10]) were 0.945 (inactive) and 0.86, respectively. The results for the cell count in experiment [3] (setting [11]) and in experiment [3] (setting [12]) were 8900 and 9420, respectively. For the same molecule, the remaining NAD in experiment [5] is 10 nM (inactive).
Take `O=C(O)Cc1cc(I)c(Oc2ccc(O)c(I)c2)c(I)c1`: in experiment [6], the survival is 18.8 (inactive). Also, the parasite load remaining in experiment [1] is 35.5% (inactive) and 118% (inactive). For the same molecule, the viability in experiment [1] was 46% and 91.7%. Moreover, the red/green cell ratio (normalised) in experiment [2] was 0.98 (inactive). Also, the normalised cell number came to 1.1 in experiment [2] (setting [7]) and 1.08 in experiment [2] (setting [8]). Besides, the fold change was 1.03 (inactive) and 0.918 (inactive) and 0.892 (inactive) in experiment [3] (setting [9]); 0.599 and 1.29 and 1.64 in experiment [3] (setting [10]). For the same molecule, the cell count is 7190 and 8760 and 9000 in experiment [3] (setting [11]); 6990 and 9530 and 10100 in experiment [3] (setting [12]). For the same molecule, the z-score in experiment [4] (setting [13]) was -0.0879 and -3.89 (inactive); in experiment [4] (setting [14]) it was 5.02 and -3.53. The remaining NAD in experiment [5] was 10 nM (inactive).
On to `CCC[C@@H]1C[C@@H](C(=O)N[C@@H](C2O[C@H](SC)[C@H](O)[C@@H](O)[C@H]2O)[C@H](C)Cl)N(C)C1` (stereo partly specified), for which the survival in experiment [6] was 18.7 (inactive). Also, in experiment [1], the parasite load remaining is 39.2% (inactive) and 98.8% (inactive) and 83.4% (inactive). Moreover, in experiment [1], the viability is 46.1% and 89% and 92.6%. In addition, in experiment [2], the red/green cell ratio (normalised) was 1.26 (inactive). Moreover, the normalised cell number was found to be 1.17 in experiment [2] (setting [7]) and 1.47 in experiment [2] (setting [8]). In addition, the fold change in experiment [3] (setting [9]) was 0.895 (inactive) and 0.881 (inactive); in experiment [3] (setting [10]), 1.74 and 1.41. Besides, the cell count in experiment [3] (setting [11]) was 9010 and 10700; in experiment [3] (setting [12]), 10100 and 12200. Moreover, the z-score in experiment [4] (setting [13]) was 0.619 (inactive); in experiment [4] (setting [14]), -0.624.
As to `Cc1c(C)c2c(c(C)c1O)CCC(C)(C(=O)O)O2` (stereo unspecified), the survival in experiment [6] was 0.667 (inactive). In addition, in experiment [1], the parasite load remaining was 201% (inactive) and 66.3% (inactive). For the same molecule, the viability in experiment [1] is 117% and 76.7%. The red/green cell ratio (normalised) in experiment [2] was 0.84 (inactive). Further, the figures for the normalised cell number in experiment [2] (setting [7]) and in experiment [2] (setting [8]) were 1.17 and 0.98, respectively. Besides, the fold change in experiment [3] (setting [9]) was 0.854 (inactive); in experiment [3] (setting [10]), 1.44. Moreover, the cell count worked out at 8370 in experiment [3] (setting [11]) and 9800 in experiment [3] (setting [12]). Moreover, the z-score in experiment [4] (setting [13]) was -0.259 (inactive); in experiment [4] (setting [14]), -0.0183.
Consider `O=C1c2ccccc2C(=O)C1c1ccc(Cl)cc1`, for which the red/green cell ratio (normalised) in experiment [2] was 0.87 (inactive). The results for the normalised cell number in experiment [2] (setting [7]) and in experiment [2] (setting [8]) were 1.18 and 1.03, respectively. Moreover, the fold change is 0.921 (inactive) in experiment [3] (setting [9]) and 1.21 in experiment [3] (setting [10]). For the same molecule, the cell count in experiment [3] (setting [11]) worked out at 7610; in experiment [3] (setting [12]) it was 8270. Also, the remaining NAD in experiment [5] was 10 nM (inactive).
